Measured values as given in the supplement of paper PMC10338343.
± gives the standard deviation.

Each sequence was assayed on EfPiwi piRISC loaded with L1MC piRNA (26 nt) (assay: pre-steady-state target cleavage rate (min^-1); auxiliary factor: none (no Gtsf1); guide: L1MC piRNA 5'p-UAACUAAAUACUAUGCAAGCUGUAGG; MIWI and MILI are mouse PIWI proteins and EfPiwi is from a freshwater sponge; tags in brackets are library labels; higher = faster piRNA-guided slicing of the target).
Protocol: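 Cleave-'n-Seq: a library of target RNAs (target site in constant flanks) at […] was incubated with 1 nM active freshwater sponge Ephydatia fluviatilis Piwi piRISC (synthetic 5'-monophosphorylated piRNA guide) with or without 500 nM EmGtsf1 at 33 °C for 1 min to 16 h. Uncleaved targets were sequenced and the pooled three trials fitted to a burst-and-steady-state model to give the pre-steady-state cleavage rate (min^-1). Sequence is the target site only. Fits with R² ≤ 0 are excluded.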
In the case of UCCUGGAUGAGCUUGCAUAGUAGUUAGUUA, the “pre-steady-state target cleavage rate” value is reported as 0.00517 ± 0.0042. In the case of UCCUGGAUGUCGAUGCAUAGAAAUUAGUUA, the “pre-steady-state target cleavage rate” value is reported as < 0.0001. In the case of UCCUGGAUGAGCUUGCAUAGUACUUUAGUUA, the “pre-steady-state target cleavage rate” value is reported as 0.00423 ± 0.0036. For UCCUGGAUGUCGAAGCAUACUAAUUAGUUA, the “pre-steady-state target cleavage rate” value was < 0.0001. With UCCUGGAUCAGCUUGCAUAGUAGUUUAGUUA the “pre-steady-state target cleavage rate” value was 0.011 ± 0.0045. For UCCUGGAUGUCGAUGCAUCAGUAUUUAGUUA, the “pre-steady-state target cleavage rate” value was < 0.0001. UCCUGGAUGUCGAACCAUAGUUUUAGUUA was tested, and the “pre-steady-state target cleavage rate” value was < 0.0001. In the case of UCCUGGAUGUCCUUGCAUAGUAAUUACUUA, the “pre-steady-state target cleavage rate” value is reported as < 0.0001. In the case of “UCCUGGAUGUCGAACGAUAGUAUUUAGAAA [g4:g14:cont:t1A]”, the “pre-steady-state target cleavage rate” value is reported as < 0.0001. For UCCUGGAUGUCGAACGAAAGUUUUUAGUUA, the “pre-steady-state target cleavage rate” value was < 0.0001. In the case of UCCUGGAUGUCGAACGUAUCUAUCUUAGUUA, the “pre-steady-state target cleavage rate” value is reported as < 0.0001. In the case of UCCUGGAAGUGCUUGCAUAGUAUUUAGAAA, the “pre-steady-state target cleavage rate” value is reported as < 0.0001. With UCCUGCUAGAGCUUGCAUAGUAUUUAGAAA the “pre-steady-state target cleavage rate” value was < 0.0001. UCCUGGAUGUCGAACGUUAGUCAUUUAGUUA was tested, and the “pre-steady-state target cleavage rate” value was < 0.0001. In the case of UCCUGGAUGUCGAACGUAUGUAUUUAGUAA, the “pre-steady-state target cleavage rate” value is reported as < 0.0001. In the case of UCCUGGAUGUCGAACGUUAGUAUCUAGUUA, the “pre-steady-state target cleavage rate” value is reported as < 0.0001. UCCUGGAUGUCGAACGAUAGUAUUUGGUUA was tested, and the “pre-steady-state target cleavage rate” value was < 0.0001. With UCCUGGAUGUCGUUGCAUGUAUUUAGUUA the “pre-steady-state target cleavage rate” value was < 0.0001. With UCCUGGUACAGCUUGCAUAGUAUUUAAGUUA the “pre-steady-state target cleavage rate” value was 0.00555 ± 0.0052. UCCUGGAACAGCUUGCAUCGUAUUUAGUUA was tested, and the “pre-steady-state target cleavage rate” value was 0.00791 ± 0.0048. For UCCUGGAACAGCUUGCAUAGUAUUAACAAA, the “pre-steady-state target cleavage rate” value was < 0.0001. In the case of UCCUGGAUGUCGAACCUUAGUAUUUAGUUA, the “pre-steady-state target cleavage rate” value is reported as < 0.0001. UCCUGGAUCAGCUUGCAUAGUAGUUAGUUA was tested, and the “pre-steady-state target cleavage rate” value was 0.0324 ± 0.012. For UCCUGGUACAGCUUGGUUAGUAUUUAGAAA, the “pre-steady-state target cleavage rate” value was < 0.0001. For UCCUGGAUGUCGAACCAUUGUAUUUAGUUA, the “pre-steady-state target cleavage rate” value was < 0.0001. For UCCUGGAUGUCGAACGAUAUAUUUAGUUA, the “pre-steady-state target cleavage rate” value was < 0.0001. UCCUGGAUGUCGAACGUUAGUAUUUAGAUA was tested, and the “pre-steady-state target cleavage rate” value was < 0.0001. With UCCUGGAUGUCGAUGCAUACUUUUUAGUUA the “pre-steady-state target cleavage rate” value was < 0.0001. UCCUGGAUGUCGAACGUAUGUUAUUAGUUA was tested, and the “pre-steady-state target cleavage rate” value was < 0.0001. UCCUGGAUGUCGAACCAUAGUAGUUUAGUUA was tested, and the “pre-steady-state target cleavage rate” value was < 0.0001. For UCCUGGAUGUCCUUGCAUACUAUUUAGAUA, the “pre-steady-state target cleavage rate” value was < 0.0001. For UCCUGGAUGUGCUUGCGUAGUAUUUAGUUA, the “pre-steady-state target cleavage rate” value was 0.00427 ± 0.0042. “UCCUGGAUGUCGAACGAUAGUAUUUAGUUU [g2:g14:cont:t1U]” was tested, and the “pre-steady-state target cleavage rate” value was < 0.0001. With UCCUGGAUGUCGUUGCAUAGUAUAAUGUUA the “pre-steady-state target cleavage rate” value was < 0.0001. With UCCUCCUACAGCUUGCAUUCUAUUUUCAAA the “pre-steady-state target cleavage rate” value was < 0.0001. For UCCUCCUACAGCUUGCAUAGGAUUUAGUUA, the “pre-steady-state target cleavage rate” value was 0.00638 ± 0.0035. For UCCUCCUACAGCUUGCAUAGAAUUUUCAAA, the “pre-steady-state target cleavage rate” value was < 0.0001. For UCCUGGAUCAGCUUGCAUAGUAUGUAGUUA, the “pre-steady-state target cleavage rate” value was 0.0179 ± 0.0092. In the case of UCCUGGUGACAGCUUGCAUAGUAUUUAGUUA, the “pre-steady-state target cleavage rate” value is reported as 0.0577 ± 0.023. For UCCUGCUACAGCUUGCAUACAUUUUAGUAA, the “pre-steady-state target cleavage rate” value was < 0.0001.
